Assay results from PubChem BioAssay (NCATS).
Records with an inconclusive call do not appear. Where a call stands in place of a potency, no number is given. Calls of active or inactive are those of the source. Calls follow the shape of the dose curve; as a rule, active = well fitted inhibition curve with a large enough effect; inconclusive = small, poorly fitted or top-dose-only effect; inactive = flat fitted curve, though single readings scatter. Where a SMILES comes first, the peptide text is derived from it. [ ]: non-standard residue; d: D form. pGlu = O=C1CC[C@@H](C(=O)O)N1; Thz = O=C(O)[C@@H]1CSCN1

tested on: CP262; assay: qHTS profiling for inhibitors of Plasmodium falciparum proliferation (AID 504749); also: nearly all actives have a fitted effect of over 60% in size; settings: P. falciparum in erythrocytes, SYBR Green DNA, 72 h; series mostly up to 28.7 µM
Method in brief: (§1)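 Quantitative HTS: compounds pinned into medium, infected erythrocytes added (0.3% parasitemia, 2.5% hematocrit), 72 h culture at 37 C under 5% CO2. Saponin/Triton lysis with SYBR Green I, overnight RT, then fluorescence read.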
Potency is read from the fitted curve at half-maximal effect.

Structure (SMILES) | Potency
O=C1CC[C@@H](C(=O)N2CSC[C@H]2C(=O)O)N1 ([pGlu]-[Thz]-OH) | inactive
Cc1c(Nc2ncccc2C(=O)O)cccc1C(F)(F)F | inactive
O=C(O)c1ccccc1Nc1cccc(C(F)(F)F)c1 | inactive
CC(C(=O)O)c1ccc2c(c1)[nH]c1ccc(Cl)cc12 (stereo not drawn) | inactive
CC1(C)C[C@@H]1C(=O)N/C(=C\CCCCSC[C@H](N)C(=O)O)C(=O)O | inactive
Cc1cc(O)c2ccccc2c1O | inactive
Nc1ccc(C(=O)O)c(O)c1 | inactive
C=C(Nc1ccc(OCC)cc1)Nc1ccc(OCC)cc1 | inactive
CCCCC[C@H](O)/C=C/[C@@H]1[C@@H](C/C=C\CCCC(=O)O)[C@@H](O)C[C@H]1O | inactive
[O-][n+]1ccccc1SSc1cccc[n+]1[O-] | 1070 nM (active)
CCCCCCCCCCCCCCCC(=O)OC(C)C | inactive
Clc1ccccc1-c1nc(-c2ccncc2)no1 | inactive
CN1[C@@H]2CC[C@H]1CC(OC(=O)C(CO)c1ccccc1)C2 (stereo partly drawn) | inactive
COc1ccc(-c2cc(=S)ss2)cc1 | inactive
O=C(O)[C@H](CC(=O)N1C[C@H]2CCCC[C@H]2C1)Cc1ccccc1 | inactive
Cc1ccccc1CNc1ncnc2c1ncn2C1OC(CO)C(O)C1O (stereo not drawn) | inactive
C#C[C@]1(O)CC[C@H]2[C@@H]3CCc4cc(O)ccc4[C@H]3CC[C@@]21C | inactive

Structure (SMILES) | Potency
COc1cc(/C=C/C(=O)N2CCN(CC(=O)N3CCCC3)CC2)cc(OC)c1OC | inactive
Cc1ccc(O)c(-n2nc3ccccc3n2)c1 | inactive
O=C(O)COc1ccc(C(=O)c2cccs2)c(Cl)c1Cl | inactive
Cc1ccc(C(=O)c2ccc(CC(=O)O)n2C)cc1 | inactive
CCCOC(=O)c1ccc(O)cc1 | inactive
C=CC(N)CCC(=O)O (stereo not drawn) | inactive
C=CCCCCCCCCC(=O)O | inactive
COc1ccc(/C=C/C(=O)Nc2ccccc2C(=O)O)cc1OC | inactive
O=C(OCc1ccccc1)c1ccccc1 | inactive
c1ccc2sc(SN3CCOCC3)nc2c1 | inactive
CCCCCCCCCCCCCCCCCC(=O)O | inactive
COc1cc2c3cc1Oc1cc(ccc1O)C[C@@H]1c4c(cc(OC)c(O)c4Oc4ccc(cc4)C[C@@H]3N(C)CC2)CC[N+]1(C)C | inactive
O=C(Nc1ccc(C(=O)O)c(O)c1)c1ccccc1 | inactive
C=CCN1C(=O)C(CC(C)C)NC1=S (stereo not drawn) | inactive
CC1(C)S[C@@H]2[C@H](NC(=O)[C@H](NC(=O)N3CCN(S(C)(=O)=O)C3=O)c3ccccc3)C(=O)N2[C@H]1C(=O)O | inactive
O=C(O)Cc1ccc(-c2ccccc2)cc1 | inactive
CCOC(=O)c1ccccc1O | inactive

tested on: CP265; assay: as above; settings: P. falciparum in erythrocytes, SYBR Green DNA, 72 h; series mostly up to 28.7 µM
Method in brief: as §1

Structure (SMILES) | Potency
O=C1CC[C@@H](C(=O)N2CSC[C@H]2C(=O)O)N1 ([pGlu]-[Thz]-OH) | inactive
Cc1c(Nc2ncccc2C(=O)O)cccc1C(F)(F)F | inactive
O=C(O)c1ccccc1Nc1cccc(C(F)(F)F)c1 | inactive
CC(C(=O)O)c1ccc2c(c1)[nH]c1ccc(Cl)cc12 (stereo not drawn) | inactive
CC1(C)C[C@@H]1C(=O)N/C(=C\CCCCSC[C@H](N)C(=O)O)C(=O)O | inactive
Cc1cc(O)c2ccccc2c1O | inactive
Nc1ccc(C(=O)O)c(O)c1 | inactive
C=C(Nc1ccc(OCC)cc1)Nc1ccc(OCC)cc1 | inactive
CCCCC[C@H](O)/C=C/[C@@H]1[C@@H](C/C=C\CCCC(=O)O)[C@@H](O)C[C@H]1O | inactive
[O-][n+]1ccccc1SSc1cccc[n+]1[O-] | 1260 nM (active)
CCCCCCCCCCCCCCCC(=O)OC(C)C | inactive
Clc1ccccc1-c1nc(-c2ccncc2)no1 | inactive
CN1[C@@H]2CC[C@H]1CC(OC(=O)C(CO)c1ccccc1)C2 (stereo partly drawn) | inactive
COc1ccc(-c2cc(=S)ss2)cc1 | inactive
O=C(O)[C@H](CC(=O)N1C[C@H]2CCCC[C@H]2C1)Cc1ccccc1 | inactive
Cc1ccccc1CNc1ncnc2c1ncn2C1OC(CO)C(O)C1O (stereo not drawn) | inactive
C#C[C@]1(O)CC[C@H]2[C@@H]3CCc4cc(O)ccc4[C@H]3CC[C@@]21C | inactive

Structure (SMILES) | Potency
COc1cc(/C=C/C(=O)N2CCN(CC(=O)N3CCCC3)CC2)cc(OC)c1OC | inactive
Cc1ccc(O)c(-n2nc3ccccc3n2)c1 | inactive
O=C(O)COc1ccc(C(=O)c2cccs2)c(Cl)c1Cl | inactive
Cc1ccc(C(=O)c2ccc(CC(=O)O)n2C)cc1 | inactive
CCCOC(=O)c1ccc(O)cc1 | inactive
C=CC(N)CCC(=O)O (stereo not drawn) | inactive
C=CCCCCCCCCC(=O)O | inactive
COc1ccc(/C=C/C(=O)Nc2ccccc2C(=O)O)cc1OC | inactive
O=C(OCc1ccccc1)c1ccccc1 | inactive
c1ccc2sc(SN3CCOCC3)nc2c1 | inactive
CCCCCCCCCCCCCCCCCC(=O)O | inactive
COc1cc2c3cc1Oc1cc(ccc1O)C[C@@H]1c4c(cc(OC)c(O)c4Oc4ccc(cc4)C[C@@H]3N(C)CC2)CC[N+]1(C)C | inactive
O=C(Nc1ccc(C(=O)O)c(O)c1)c1ccccc1 | inactive
C=CCN1C(=O)C(CC(C)C)NC1=S (stereo not drawn) | inactive
CC1(C)S[C@@H]2[C@H](NC(=O)[C@H](NC(=O)N3CCN(S(C)(=O)=O)C3=O)c3ccccc3)C(=O)N2[C@H]1C(=O)O | inactive
O=C(O)Cc1ccc(-c2ccccc2)cc1 | inactive
CCOC(=O)c1ccccc1O | inactive
